This passage reports outcome results from PubChem BioAssay.

Molecules are shown by their SMILES. Potency and affinity values are given separately. The source made the active and inactive calls. Entries that show only a call come without a potency. The limit is not given here; nearly all actives have IC50 up to about 0.91 µM.

For the experiment, the target named is Calcium-dependent protein kinase 4 (Plasmodium falciparum (isolate 3D7)) (UniProt Q8IBS5). The experiment is described as follows: PfCDPK4 kinase inhibitors, biochemical, TCAMS library (AID 1159588). The settings on record: recombinant PfCDPK4, Kinase-Glo ATP depletion luminescence.
Sequence of Calcium-dependent protein kinase 4 (Plasmodium falciparum (isolate 3D7)) (Q8IBS5 whole entry, looked up): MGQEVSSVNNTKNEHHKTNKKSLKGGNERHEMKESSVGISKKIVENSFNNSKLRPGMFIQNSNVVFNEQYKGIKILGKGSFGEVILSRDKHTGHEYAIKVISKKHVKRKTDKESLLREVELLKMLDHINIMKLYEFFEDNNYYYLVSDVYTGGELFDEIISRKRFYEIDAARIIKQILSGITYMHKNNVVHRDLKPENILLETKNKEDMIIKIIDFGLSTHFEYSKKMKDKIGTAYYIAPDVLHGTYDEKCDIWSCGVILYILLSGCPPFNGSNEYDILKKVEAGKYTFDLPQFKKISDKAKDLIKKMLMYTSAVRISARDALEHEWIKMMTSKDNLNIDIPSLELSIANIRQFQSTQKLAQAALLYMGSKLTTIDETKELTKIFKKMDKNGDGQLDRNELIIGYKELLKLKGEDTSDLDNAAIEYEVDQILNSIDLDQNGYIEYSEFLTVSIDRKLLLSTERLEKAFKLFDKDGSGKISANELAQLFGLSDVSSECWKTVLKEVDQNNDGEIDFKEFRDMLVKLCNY
For the molecule `Clc1cccc(Nc2ccc3c(N4CCCCC4)ncnc3n2)c1`, the outcome was inactive.

For `CC(C)Oc1ccc(C=CC(=O)Nc2noc3ccccc23)cc1`, the result was inactive.

`Cc1ccc2nc(C)cc(NN=Cc3ccc([N+](=O)[O-])o3)c2c1`: the outcome was inactive.

As for `O=C(NC1CC1)c1cnc(N2CCN(Cc3ccc(Cl)cc3)CC2)c(Cl)c1`, the outcome was inactive.

As for `Oc1ccc(CCNc2nc(NCCCOc3cc(CN4CCCCC4)ccc3F)nc(N3CCNCC3)n2)cc1`, the result was inactive.

For `Cc1nc(-c2ccc(-c3ccc(C(=O)Nc4ccc(I)c(OCCN5CCCC5)c4)cc3)c(C)c2)no1`, the outcome was inactive.

On to `c1ccc(C(c2ccccc2)N2CCN(C(c3cccnc3)c3nnnn3C3CCCC3)CC2)cc1` (stereo not given), for which the outcome was inactive.

Take `Cc1cc(N)c2cc(NC(=O)c3cccc4ccccc34)ccc2n1`: the result was inactive.

On to `COCCn1c(Sc2ccc(C#N)c([N+](=O)[O-])c2)nnc1-c1ccc(N(C)C)cc1`, for which the result was inactive.

Consider `COc1ccc(-c2nc3ccc(C)nc3nc2-c2ccc(OC)cc2)cc1`, for which the result was inactive.

Consider `c1cc(-c2ccc(CN3CCN(c4ccncc4)CC3)cc2)cc(-c2nc3ccccc3[nH]2)c1`, for which the outcome was inactive.

As for `Cn1nc(-c2ccc(S(=O)(=O)N3CCC(CCN4CCC(c5c[nH]c6ccccc56)CC4)CC3)s2)cc1C(F)(F)F`, the outcome was inactive.

Regarding `CCCC(CNC(=O)c1cc2c(Cl)cc(Cl)cc2[nH]1)CNc1cc(=O)c2ccccc2[nH]1` (stereo not given), the outcome was inactive.

Take `CN1CCC(N2CCC(Oc3cccc(C(=O)NCCCC4CCCC4)c3)CC2)CC1`: the outcome was inactive.

Take `CCCc1cc(Cc2cnc(N)nc2N)cc(CCC)c1OCCCCC(=O)O`: the outcome was inactive.

Regarding `O=C(NCC1CCC(C(=O)NCCN2CCCCC2)CC1)c1ccc(O)c(-c2ccc(Cl)c(Cl)c2)c1` (stereo not given), the result was inactive.

In the case of `COc1ccc(Cc2c(C)nc3nc(N)nc(N)c3c2C)cc1OC`, the result was inactive.

On to `CC(C)CCNCc1c(O)ccc2ccccc12`, for which the outcome was inactive.

Take `CCn1c(C(C)C)cc2c3c(N)nc(N)nc3ccc21`: the result was inactive.

With `COCCn1c(Sc2ncnc3sccc23)nc2ccccc21`, the outcome was inactive.

On to `COc1ccccc1CCNc1nc(C)cc(N[C@@H](Cc2ccccc2)C(=O)NCc2cccs2)n1`, for which the outcome was inactive.

In the case of `Cc1ccc2c(NN=Cc3cccc([N+](=O)[O-])c3)cc(C)nc2c1`, the outcome was inactive.

`CCCCCCCN(Cc1ccc(OC(C)(C)C(=O)OCC)cc1)C(=O)Nc1ccccc1OCC`: the result was inactive.

Turning to `COc1ccc(CNCc2ccc(-c3ccc(-c4nc5ccc(F)cc5[nH]4)cc3)cc2)cc1`, the outcome was inactive.

`COc1ccc(OC)c(-c2cccc(-c3cccc(NC(=O)c4ccc([N+](=O)[O-])o4)c3)n2)c1`: the outcome was inactive.
